Records with an inconclusive call do not appear. Activity calls are given as the source filed them. Unless noted, calls come from the whole dose curve; as a rule, active = well fitted curve in the direction sought with a large enough effect; inconclusive = small, poorly fitted or top-dose-only effect, or another doubt; inactive = no such curve, though single readings can be large; an effect the other way counts as inactive or inconclusive.
Key:
[1] = AP1 Signaling Pathway (AID 357; active = well fitted curve in either direction with a large enough effect, not every such curve was filed as active;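 note: ME-180 reporter cells stimulated with EGF at its EC50 level; % is set by controls: 0 for no effect and ±100 for the full control effect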); conditions: ME-180 AP-1-bla reporter, EGF-induced, beta-lactamase ratio, 5 h; at 17.2 µM (top of the series) unless noted
Procedure, shortened: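 Beta-lactamase reporter under AP-1 response element, ME-180 background. Stimulus: EC50 EGF. Compound exposure 5 h, 37 °C. Detection: CCF4, 2.5 h RT, 460/530 nm. Values: AC50 from titration.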

[2] = biological target: Glucocorticoid receptor (Homo sapiens) (UniProt P04150); assay: GR-GFP Redistribution (AID 450;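 active = compounds whose dose series gives a full or clear partial fitted curve of increased nuclear translocation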; note: potency is the fitted concentration of half-maximal effect)
Chain of Glucocorticoid receptor (Homo sapiens) (P04150 whole entry, looked up): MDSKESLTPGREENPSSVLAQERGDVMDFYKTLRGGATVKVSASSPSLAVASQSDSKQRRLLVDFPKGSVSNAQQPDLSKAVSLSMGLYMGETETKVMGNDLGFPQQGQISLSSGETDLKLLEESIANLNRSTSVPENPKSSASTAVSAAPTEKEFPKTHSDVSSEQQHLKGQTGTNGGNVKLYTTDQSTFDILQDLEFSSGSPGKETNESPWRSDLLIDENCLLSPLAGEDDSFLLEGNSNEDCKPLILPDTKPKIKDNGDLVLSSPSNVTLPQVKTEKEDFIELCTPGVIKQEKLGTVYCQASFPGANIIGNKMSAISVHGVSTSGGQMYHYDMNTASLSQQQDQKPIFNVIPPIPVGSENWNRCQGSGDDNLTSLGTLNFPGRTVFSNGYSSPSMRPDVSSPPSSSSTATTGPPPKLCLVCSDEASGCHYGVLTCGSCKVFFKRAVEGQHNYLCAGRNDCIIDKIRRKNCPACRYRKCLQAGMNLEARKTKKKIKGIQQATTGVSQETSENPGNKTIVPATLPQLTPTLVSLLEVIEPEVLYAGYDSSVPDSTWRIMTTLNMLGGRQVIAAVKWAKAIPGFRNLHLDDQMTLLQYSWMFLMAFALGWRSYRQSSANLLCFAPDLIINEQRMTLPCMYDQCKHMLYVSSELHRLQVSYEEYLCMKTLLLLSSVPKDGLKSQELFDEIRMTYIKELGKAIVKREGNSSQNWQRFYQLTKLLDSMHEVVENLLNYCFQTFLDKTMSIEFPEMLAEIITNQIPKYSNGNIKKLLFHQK

[3] = biological target: Cytochrome P450 1A2 (Homo sapiens) (UniProt P05177); assay: p450-cyp1a2 (AID 410; calls by dose curve; note: potency is the fitted concentration of half-maximal effect)
Chain of Cytochrome P450 1A2 (Homo sapiens) (P05177 whole entry, looked up): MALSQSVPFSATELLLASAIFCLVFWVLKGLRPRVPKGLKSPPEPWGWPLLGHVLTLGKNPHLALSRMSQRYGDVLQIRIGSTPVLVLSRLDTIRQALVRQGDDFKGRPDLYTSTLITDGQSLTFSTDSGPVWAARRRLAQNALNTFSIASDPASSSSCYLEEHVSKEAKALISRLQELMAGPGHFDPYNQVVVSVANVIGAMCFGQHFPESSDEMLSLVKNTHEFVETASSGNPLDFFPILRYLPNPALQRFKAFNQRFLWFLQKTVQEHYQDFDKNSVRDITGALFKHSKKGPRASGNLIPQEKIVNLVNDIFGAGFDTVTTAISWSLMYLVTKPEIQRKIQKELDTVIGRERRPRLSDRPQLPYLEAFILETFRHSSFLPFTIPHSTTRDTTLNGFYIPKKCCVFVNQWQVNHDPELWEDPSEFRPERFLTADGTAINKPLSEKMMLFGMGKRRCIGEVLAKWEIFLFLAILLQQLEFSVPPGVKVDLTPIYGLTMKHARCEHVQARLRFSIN
Procedure, shortened: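 Inhibition was calculated relative to 57 uM furafylline (full inhibition). The reaction used human CYP1A2 at 20nM with Luciferin-ME at its Km, 100uM, driven by an NADPH-regenerating system for 60 min at room temperature.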

[4] = Stat Signaling Pathway (AID 446; active = well fitted curve in either direction with a large enough effect, not every such curve was filed as active;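 note: ME-180 cervical cancer cells given 40 pM IL-6 alongside compound; SIE-controlled beta-lactamase reporter measured as 460/530 nm FRET emission ratio; % is set by controls: 0 for no effect and ±100 for the full control effect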); conditions: ME-180 SIE beta-lactamase reporter, IL-6 stimulated, 5 h; at 17.2 µM (top of the series) unless noted
Procedure, shortened: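 Screening format detects activators and inhibitors alike: ME-180 SIE-bla cells stimulated at 40 pM IL-6 for 5 hrs with compound, then dual-emission beta-lactamase read at 405 nm excitation.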

[5] = biological target: Guanine nucleotide-binding protein G(i) subunit alpha-1 (Homo sapiens) (UniProt P63096); assay: qHTS Assay for Inhibitors of RGS12 GoLoco Motif Activity (Green Fluorophore) (AID 879);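 note: 0% = labeled peptide with Gαi1 and full inhibition = labeled peptide alone without protein; negative values mean loss of peptide binding seen as reduced polarization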
Chain of Guanine nucleotide-binding protein G(i) subunit alpha-1 (Homo sapiens) (P63096 whole entry, looked up): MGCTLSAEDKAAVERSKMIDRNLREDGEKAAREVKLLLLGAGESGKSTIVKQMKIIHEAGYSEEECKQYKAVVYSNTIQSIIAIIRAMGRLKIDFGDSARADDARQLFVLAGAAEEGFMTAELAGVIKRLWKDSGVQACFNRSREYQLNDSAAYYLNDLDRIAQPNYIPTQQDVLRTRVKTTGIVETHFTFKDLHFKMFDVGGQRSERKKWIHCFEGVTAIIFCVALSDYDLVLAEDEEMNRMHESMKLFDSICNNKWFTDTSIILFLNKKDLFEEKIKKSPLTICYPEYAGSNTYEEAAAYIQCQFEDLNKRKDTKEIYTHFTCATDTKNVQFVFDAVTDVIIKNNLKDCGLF
Procedure, shortened: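 Fluorescence polarization assay: 50 nM Gαi1 with 10 nM FITC-labeled RGS12 GoLoco peptide in 10 mM Tris pH 7.5, 150 mM NaCl, 0.1 mM GDP, 0.05% NP40, 10 min at room temperature with compound.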

[6] = qHTS Assay for Identification of Small Molecule Agonists for Thrombopoietin (TPO) Signaling Pathway (AID 917); note: % is set by controls: 0 for no effect and ±100 for the full control effect
Procedure, shortened: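 Reporter: GpIIb promoter–luciferase in murine Ba/F3 expressing human TPO receptor. Pre-starved of IL-3 overnight; compounds with 26 pM TPO, 24 hrs, 37 C/5% CO2; luminescence read.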

[7] = biological target: Muscarinic acetylcholine receptor M1 (Rattus norvegicus) (UniProt P08482); assay: qHTS Assay for Antagonists of Acetylcholine Muscarinic M1 Receptor: Kinetic Measurement of Intracellular Calcium Response (AID 943);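 note: Fluo-4 calcium signal as peak divided by basal fluorescence over 4 min; nearly all actives have a fitted effect of over 75% in size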
Chain of Muscarinic acetylcholine receptor M1 (Rattus norvegicus) (P08482 whole entry, looked up): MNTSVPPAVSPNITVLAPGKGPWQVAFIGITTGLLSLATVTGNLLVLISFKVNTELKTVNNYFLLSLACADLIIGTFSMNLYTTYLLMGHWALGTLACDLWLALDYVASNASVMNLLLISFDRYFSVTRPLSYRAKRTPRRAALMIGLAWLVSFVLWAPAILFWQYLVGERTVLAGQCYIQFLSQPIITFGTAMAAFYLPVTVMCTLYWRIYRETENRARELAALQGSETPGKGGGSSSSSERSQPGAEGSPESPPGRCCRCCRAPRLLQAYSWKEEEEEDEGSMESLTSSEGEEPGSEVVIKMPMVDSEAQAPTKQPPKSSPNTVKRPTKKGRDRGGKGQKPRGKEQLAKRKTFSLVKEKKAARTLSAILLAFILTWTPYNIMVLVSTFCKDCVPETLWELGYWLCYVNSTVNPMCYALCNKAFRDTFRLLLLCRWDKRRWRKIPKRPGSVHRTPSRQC
Procedure, shortened: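 Intracellular calcium flux, recorded with Fluo-4 in a kinetic plate reader, served as signal; the response to carbachol at EC80 (100 nM final) was taken as maximal over minimal fluorescence after a 10 min compound pre-incubation in rat M1-CHO cells.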

[8] = biological target: Pyruvate kinase (Leishmania mexicana) (UniProt Q27686); assay: qHTS Validation Assay for Inhibitors of Leishmania Mexicana Pyruvate Kinase (AID 945);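 note: 0% = DMSO only neutral control wells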
Chain of Pyruvate kinase (Leishmania mexicana) (Q27686 2-499 E452W): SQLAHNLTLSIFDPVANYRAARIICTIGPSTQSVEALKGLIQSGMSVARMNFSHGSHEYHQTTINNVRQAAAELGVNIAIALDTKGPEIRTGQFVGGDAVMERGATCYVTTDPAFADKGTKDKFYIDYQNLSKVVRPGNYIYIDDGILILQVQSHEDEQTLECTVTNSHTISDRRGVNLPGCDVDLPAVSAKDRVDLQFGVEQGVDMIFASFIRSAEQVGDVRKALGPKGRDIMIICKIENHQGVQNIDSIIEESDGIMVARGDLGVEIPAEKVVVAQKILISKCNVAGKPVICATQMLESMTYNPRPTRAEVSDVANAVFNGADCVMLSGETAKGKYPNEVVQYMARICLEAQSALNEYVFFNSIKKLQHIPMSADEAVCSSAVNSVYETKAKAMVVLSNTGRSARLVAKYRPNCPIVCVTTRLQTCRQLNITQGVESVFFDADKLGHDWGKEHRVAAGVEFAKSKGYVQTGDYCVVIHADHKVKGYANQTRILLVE
Procedure, shortened: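 Substrate mix (0.5 mM PEP, 0.1 mM ADP, 7 mM MgCl2, 50 mM KCl, pH 7.2 imidazole) received compound by pin tool, then 0.2 nM LmPYK E451W. After 1 h at room temperature, PKLight was added and luminescence measured.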

[9] = biological target: Pyruvate kinase PKM (Homo sapiens) (UniProt P14618); assay: qHTS Assay for Activators of Human Muscle Pyruvate Kinase (AID 954; active = well fitted curve in the direction sought with a large enough effect, not every such curve was filed as active;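 note: 0% = uninhibited enzyme and -100% = no enzyme or full thiadiazolimine inhibition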)
Chain of Pyruvate kinase PKM (Homo sapiens) (P14618 whole entry, looked up): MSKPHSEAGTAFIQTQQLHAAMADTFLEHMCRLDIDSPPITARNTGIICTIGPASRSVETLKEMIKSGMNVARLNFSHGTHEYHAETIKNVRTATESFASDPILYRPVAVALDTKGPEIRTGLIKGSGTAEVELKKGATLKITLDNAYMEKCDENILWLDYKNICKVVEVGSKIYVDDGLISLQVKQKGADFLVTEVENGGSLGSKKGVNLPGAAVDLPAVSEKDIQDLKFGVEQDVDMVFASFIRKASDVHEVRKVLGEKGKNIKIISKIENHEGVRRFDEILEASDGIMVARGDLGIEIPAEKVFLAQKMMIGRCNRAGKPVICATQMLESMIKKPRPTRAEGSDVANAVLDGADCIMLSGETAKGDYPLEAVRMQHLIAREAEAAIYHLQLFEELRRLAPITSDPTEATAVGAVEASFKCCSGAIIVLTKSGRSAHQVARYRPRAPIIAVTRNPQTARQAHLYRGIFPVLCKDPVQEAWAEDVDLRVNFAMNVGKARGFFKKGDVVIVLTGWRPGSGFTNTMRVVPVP
Procedure, shortened: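 Reaction: 0.1 nM purified PKM2 with 0.5 mM phosphoenolpyruvate and 0.1 mM ADP, room temperature, 1 h. Readout: luciferase-based ATP luminescence after stop reagent. Activators judged against a 0.3 nM enzyme column.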

[10] = biological target: Alpha-galactosidase A (Homo sapiens) (UniProt P06280); assay: Counterscreen for Glucocerebrosidase Inhibitors: qHTS Assay for Human alpha-Galactosidase at pH 4.5 (AID 992); note: 0% is about no effect
Chain of Alpha-galactosidase A (Homo sapiens) (P06280 whole entry, looked up): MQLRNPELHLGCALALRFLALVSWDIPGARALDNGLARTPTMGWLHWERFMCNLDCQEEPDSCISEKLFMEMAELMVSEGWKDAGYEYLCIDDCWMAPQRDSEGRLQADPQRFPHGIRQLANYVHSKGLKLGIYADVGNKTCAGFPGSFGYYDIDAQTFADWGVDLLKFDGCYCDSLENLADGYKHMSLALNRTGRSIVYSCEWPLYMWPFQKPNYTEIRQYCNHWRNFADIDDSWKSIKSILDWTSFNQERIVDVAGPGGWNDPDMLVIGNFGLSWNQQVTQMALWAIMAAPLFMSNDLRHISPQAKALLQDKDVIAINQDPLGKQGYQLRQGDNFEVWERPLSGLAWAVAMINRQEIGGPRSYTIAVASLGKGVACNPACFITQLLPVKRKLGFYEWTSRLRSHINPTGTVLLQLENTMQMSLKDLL
Procedure, shortened: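 Concentration-response curves (0.7 nM to 77 uM final) were modeled with the Hill equation to give AC50. Reactions: 2 nM enzyme, 80 uM fluorogenic alpha-galactoside, pH 4.5 citric acid buffer, 20 min, room temperature.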

[11] = biological target: alpha-glucosidase (Oryza sativa, rice) (UniProt Q653V4); assay: Counterscreen for Glucocerebrosidase Inhibitors: qHTS Assay for Rice alpha-Glucosidase at pH 5.0 (AID 997);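 note: 0% = full activity with enzyme and -100% = basal without enzyme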
Procedure, shortened: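 Rice alpha-glucosidase (4 nM final) with 400 uM 4-methylumbelliferyl-alpha-D-glucopyranoside in citrate buffer pH 5.0, 20 min at room temperature, stopped at pH 10; fluorescence 365/440 nm, compounds 0.7 nM–77 uM, AC50 from Hill fits.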

CN1CCc2nc(SCC(=O)Nc3ccc(Cl)cc3)c(C#N)cc2C1
inactive: activity change, negative = inhibition [1] 5.33% | Potency [2] > 20.6 µM

Clc1ccc(-c2nnc3sc(Cc4cccs4)nn23)cc1
inactive: activity change, negative = inhibition [1] 2.06% | Potency [2] > 20.6 µM

Cc1cc(C)c(/C=C2/C(=O)Nc3ccccc32)[nH]1
active: Potency [3] 0.794 µM
inactive: activity, negative = inhibition [4] -25.4% [at 38 µM] | outcome [5] | Potency [6] | Potency [7] | Potency [8] | outcome [9] | outcome [10] | outcome [11]

From PubChem BioAssay (NCATS)
